The values that follow come from PubChem BioAssay AID686949 (The Scripps Research Institute Molecular Screening Center, 2013).

Hit rate of the full screen: of about 3,200 compounds, about 2,200 (69%) were called active.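 Rule for the calls: active = activation, as change over the incubation, above the mean of all tested compounds plus 3 SD (cut at about 13% in these data); inactive = the rest.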 The set was probably picked from earlier hits. The list is a sample of the results.

Chain of Kallikrein-7 (Homo sapiens) (P49862 whole entry, looked up): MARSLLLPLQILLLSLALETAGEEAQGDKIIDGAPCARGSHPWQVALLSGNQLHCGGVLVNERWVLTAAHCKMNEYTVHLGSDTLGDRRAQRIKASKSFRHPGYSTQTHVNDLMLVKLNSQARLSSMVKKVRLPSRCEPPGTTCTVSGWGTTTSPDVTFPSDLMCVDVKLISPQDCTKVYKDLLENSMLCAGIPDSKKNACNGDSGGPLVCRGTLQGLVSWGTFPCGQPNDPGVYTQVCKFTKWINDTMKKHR

The test addresses Kallikrein-7 (Homo sapiens) (UniProt P49862). In words: proKLK7 zymogen activators, confirmation, biochemical, fluorescence intensity, triplicate (AID 686949). Conditions: purified proKLK7, EDANS-DABCYL substrate fluorescence; at 7 µM; stronger effect = higher value.
For the molecule `CCOc1ccc(-c2cc(C)[n+](CCN(CC)CC)c(-c3ccc(OCC)cc3)c2)cc1`, the activation is 19.2% (active).

Take `Cc1nc2ccc(N3CCN(C)CC3)cc2nc1C`: the activation is 16.1% (active).

For `CCOC(=O)c1c(N)n(CCN2CCOCC2)c2nc3ccccc3nc12`, the activation is 27.8% (active).

Turning to `COc1cccc(-c2nc3ccc(N4CCN(C)CC4)cc3[nH]2)c1`, the activation was 64% (active).
